# Data reported in PubChem BioAssay.
# Tests used:
# [1] = tested on: Human papillomavirus type 1a protein E7 (residues 44-93); assay: HPV1a E7 fragment binders on microarrays, primary screen, biochemical, small-molecule microarray, residues 44-93, 635 nm fluorescence (AID 1108); settings: small-molecule microarray binding, fluorescence 635 nm; higher = more signal;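 note: E7 fragment applied at 1 µg/mL in TBST for 1 h at 4 C; score combines spot fluorescence with its signal to noise ratio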
# [2] = modulators of HCV replicon luciferase signal, primary screen, HCV replication inhibitor project, Huh7 cells, luciferase reporter (AID 1109); settings: 48 h, higher = more signal;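 note: huh7 hepatoma cells harbouring a luciferase neomycin HCV replicon reporter; luciferase luminescence as measure of HCV replicon replication; test concentration not given here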
# [3] = target: Left-right determination factor 2 (Homo sapiens) (UniProt O00292); assay: LEFTY2 binders on small-molecule microarrays, primary screen, biochemical, small-molecule microarray, 635 nm fluorescence scan (AID 1110); settings: LEFTY2 binding, higher = more signal
# [4] = target: Calmodulin-1 (Homo sapiens) (UniProt P0DP23); assay: CALM1 binders on microarrays, EGTA buffer, profiling panel, biochemical, small-molecule microarray, Cy5-labelled CALM1 (AID 1111); settings: Cy5-CALM1 binding fluorescence, higher = more signal;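 note: labelled calmodulin applied in Tris saline Tween buffer holding calcium plus EGTA and DTT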
# [5] = target: Calmodulin-1 (Homo sapiens) (UniProt P0DP23); assay: calcium-bound CALM1 binders on microarrays, profiling panel, artefact control for SMM control-protein annotation, biochemical, small-molecule microarray, Cy5-labelled CALM1, plus calcium (AID 1112); settings: Cy5-CALM1 binding fluorescence, higher = more signal;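 note: score merges spot fluorescence with signal to noise from triplicate slides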
# [6] = small-molecule microarray binders of probe aWnt5a, primary screen, biochemical, biotinylated probe, 635/667 nm fluorescence (AID 1113); settings: higher = more signal;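 note: score merges 667 nm fluorescence intensity with signal-to-noise per printed feature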
# [7] = small-molecule microarray binders of probe aShh, primary screen, biochemical, biotinylated probe, 635/667 nm fluorescence (AID 1114); settings: higher = more signal;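 note: probe is biotin-labelled aShh protein from a stem cell growth factor screen; measures binding of labelled protein to compounds printed on the slide; score merges feature fluorescence at 667 nm with signal-to-noise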
# [8] = small-molecule microarray binders of probe aNog, primary screen, biochemical, biotinylated probe, 635/667 nm fluorescence (AID 1115); settings: higher = more signal;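 note: probe is biotinylated aNog protein used at 0.15 µg/mL for 1 h at 4 C; z-score combines 667 nm fluorescence of each spot with its signal to noise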
# [9] = target: Torsin-1A-interacting protein 1 (Homo sapiens) (UniProt Q5JTV8); assay: LAP1 binders from COS7 cell lysate, primary screen, small-molecule microarray, 635/667 nm fluorescence (AID 1116); settings: COS7-hLAP1 lysate binding, 635 nm fluorescence, higher = more signal
# [10] = target: Alpha-bungarotoxin (Bungarus multicinctus) (UniProt P60615); assay: alpha-bungarotoxin binders on microarray, profiling panel, artefact control for SMM control protein annotation, biochemical, small-molecule microarray, Alexa647 label, 635/667 nm fluorescence (AID 1117); settings: alpha-BTX-A647 binding fluorescence, higher = more signal
# Sequence of Alpha-bungarotoxin (Bungarus multicinctus) (P60615 whole entry, looked up): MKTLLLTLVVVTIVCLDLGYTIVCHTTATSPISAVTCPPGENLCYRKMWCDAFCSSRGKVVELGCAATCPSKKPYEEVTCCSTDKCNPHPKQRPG
# Sequence of Left-right determination factor 2 (Homo sapiens) (O00292 whole entry, looked up): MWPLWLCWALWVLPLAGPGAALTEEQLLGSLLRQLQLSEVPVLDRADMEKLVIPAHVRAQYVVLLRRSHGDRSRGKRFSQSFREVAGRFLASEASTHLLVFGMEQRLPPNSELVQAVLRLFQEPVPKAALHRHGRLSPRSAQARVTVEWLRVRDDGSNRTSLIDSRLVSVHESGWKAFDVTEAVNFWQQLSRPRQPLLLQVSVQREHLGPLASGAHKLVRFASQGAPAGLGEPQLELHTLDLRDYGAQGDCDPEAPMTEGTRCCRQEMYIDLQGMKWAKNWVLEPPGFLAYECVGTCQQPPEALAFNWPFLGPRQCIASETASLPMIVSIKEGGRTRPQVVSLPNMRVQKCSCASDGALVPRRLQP
# Sequence of Torsin-1A-interacting protein 1 (Homo sapiens) (Q5JTV8 whole entry, looked up): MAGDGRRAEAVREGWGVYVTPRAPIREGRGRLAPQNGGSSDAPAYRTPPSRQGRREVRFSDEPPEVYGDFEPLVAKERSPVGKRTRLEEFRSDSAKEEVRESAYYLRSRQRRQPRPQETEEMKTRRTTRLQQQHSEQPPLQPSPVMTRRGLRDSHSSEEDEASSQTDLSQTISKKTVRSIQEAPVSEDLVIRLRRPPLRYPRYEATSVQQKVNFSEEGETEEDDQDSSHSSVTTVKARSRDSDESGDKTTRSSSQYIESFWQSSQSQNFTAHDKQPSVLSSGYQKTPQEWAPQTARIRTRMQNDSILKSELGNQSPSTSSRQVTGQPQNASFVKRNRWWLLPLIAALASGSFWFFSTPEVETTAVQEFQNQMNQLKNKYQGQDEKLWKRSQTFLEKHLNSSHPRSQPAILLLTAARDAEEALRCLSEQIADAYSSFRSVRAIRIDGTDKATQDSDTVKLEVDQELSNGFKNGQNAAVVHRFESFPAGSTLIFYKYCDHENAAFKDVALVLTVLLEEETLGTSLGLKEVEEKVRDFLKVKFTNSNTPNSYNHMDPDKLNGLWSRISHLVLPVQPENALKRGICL
SMILES,composite z-score [1],z-score [2],composite z-score [3],composite z-score [4],composite z-score [5],composite z-score [6],composite z-score [7],composite z-score [8],composite z-score [9],composite z-score [10]
O=C(NCCN1CCOCC1)[C@@H]1c2ccccc2C(=O)N(CC23CC4CC(CC(C4)C2)C3)[C@H]1c1ccc(CO)cc1,1.45,-2.21,0.662,1.7,-0.236,-0.0519,-0.0362,-0.112,0.405,1.43
CN(C)CCCC[C@@H]1NC(=O)[C@H]2C[C@@H](C(=O)NCCCCCCNC(=O)CS)[C@@H](c3cccc(OCCO)c3)N2C1=O,0.521,0.0145,-0.17,-0.0373,-0.323,-0.113,-0.0709,-0.429,0.358,0.539
C=CC[C@@]1(C(=O)NCCCOC)N=C(c2ccc(OCCCO)cc2)O[C@@H]1c1ccccc1CN=[N+]=[N-],1.42,-2.12,0.266,1.66,0.414,0.0391,-0.13,0.396,0.957,1.19
COc1ccc([Si](C)(C)[C@H]2[C@H](CC(=O)N(CCO)Cc3ccccc3)O[C@@]3(C(=O)N(c4ccccc4)c4ccccc43)[C@@H]2C)cc1,1.32,-5.19,0.753,0.503,-0.0244,-0.104,0.0022,-0.519,0.105,1.17
CC1CC/C=C\[C@H]2OC34C=CCN(C(C)C)C(=O)[C@H]3N(C(C)CO)C(=O)[C@@H]4C2C(=O)O1 (stereo not given in full),-0.607,-1.43,-0.334,-0.174,-0.824,-0.128,-0.304,-0.0381,0.0726,-0.215
O=C(c1ccccc1)N1Cc2ccccc2C[C@@]2(N=C(c3ccc(OCCCO)cc3)O[C@H]2c2ccccc2)C1=O,1.38,-2.91,0.821,2.64,-0.249,-0.0515,0.0483,-0.432,2.39,1.01
C=CC[C@]1(C(=O)NCC(O)CO)N=C(c2ccc(OCCCO)cc2)O[C@H]1c1ccccc1CN=[N+]=[N-] (stereo not given in full),0.551,-1.06,-0.696,1.34,0.262,0.0181,-0.0146,-0.516,3.34,0.138
Cc1ccc(S[C@]2(C(=O)NC3CC3)CC(=O)N(C3Cc4ccccc4C3)[C@@H]2c2ccc(CO)cc2I)cc1,0.451,-2.14,-1.05,2.09,-0.628,-0.0758,-0.375,0.144,-0.623,-0.0871
CN1C(=O)C2C(C1=O)C1C=C(CCCO)C2C(C2CC2)N1C (stereo not given),-0.524,0.669,-0.151,0.394,0.535,-0.328,0.0062,-0.0477,2.83,-0.685
C=CC[C@H](OC(=O)Nc1ccc(SC)cc1)c1ccc(O)c(F)c1,-0.419,0.599,-0.722,-0.652,-0.328,-0.147,-0.0709,-0.267,1.82,-0.165
C=C(COC)C(=O)CC[C@@H](OC(=O)c1ccccc1-c1ccccc1C(=O)O)c1ccccc1OCCO,0.933,-1.91,0.585,-0.537,-1.2,-0.232,-0.17,0.153,3.7,-0.217
C[C@@]1([C@@H](NS(=O)(=O)c2cccc3cccnc23)c2ccc(-c3ccccc3)cc2)C[C@H]1C1CCCCC1,0.917,-0.479,-0.504,1.02,1.38,0.122,1.05,2,0.562,0.33
CCCC1(C(=O)OC)C=C2C(=C(C(C)C)C(=O)C2C)CN1 (stereo not given),-0.311,-0.808,-0.557,0.312,0.771,0.0375,0.381,0.658,2.29,-0.593
CC(C)(C)OC(=O)CC[C@@]1(C(=O)N2CCOCC2)N=C(c2ccc(OCCCO)cc2)O[C@@H]1c1ccccc1CN=[N+]=[N-],1.46,0.265,0.0254,2.04,0.742,0.281,0.0875,2.13,3.31,0.986
[N-]=[N+]=NCc1ccccc1C[C@@]1(C(N)=O)N=C(c2ccc(OCCCO)cc2)O[C@@H]1c1ccccc1N=[N+]=[N-],1.05,-0.489,-0.654,1.09,0.237,0.0088,0.199,-0.561,1.71,0.775
C=CCNC(=O)[C@@H]1[C@H]2C(=O)O[C@H](c3ccccc3)[C@H](c3ccccc3)N2[C@H](c2ccc(OCCO)cc2)[C@@]12C(=O)Nc1ccc(C#CCNC(N)=O)cc12,1.24,-0.658,-0.463,1.47,0.472,-0.0051,-0.349,-0.361,0.0307,0.782
C[C@]1(C(=O)NC2CC2)c2ccccc2C(=O)N(Cc2cc(F)cc(C(F)(F)F)c2)[C@H]1c1ccc(CO)cc1,1.49,-0.782,-1.59,-0.448,0.0045,-0.187,-0.469,-0.658,-0.65,-0.442
NCCCCCCNC(=O)[C@@H]1C[C@@H]2C(=O)NCC(=O)N2[C@@H]1c1cccc(OCCO)c1,1.3,-0.453,1.09,-0.115,0.293,0.14,0.0639,-0.077,0.95,0.872
C=CCNC(=O)[C@H]1[C@@H]2C(=O)O[C@@H](c3ccccc3)[C@@H](c3ccccc3)N2[C@@H](c2ccc(O)cc2)[C@]12C(=O)Nc1ccc(C#CCC(C(=O)OC)C(=O)OC)cc12,-0.952,-0.174,-0.243,-0.416,-0.401,-0.0495,0.171,-0.302,0.49,0.0559
CCCCC(=C=CC[C@@H](O)c1ccc(OCCO)cc1)CCO,-0.919,-0.96,-0.488,-0.45,0.0486,-0.101,-0.154,-0.314,0.764,0.657
CCOC(=O)C1=CCC(c2ccncc2)N(S(=O)(=O)c2ccc(C)cc2)C1 (stereo not given),1.47,-2.8,0.502,1.61,0.276,-0.0125,-0.154,-0.389,2.15,0.842
COc1ccc(-c2cc3c(c(CCc4ccccc4)n2)[Si](C(C)C)(C(C)C)O[C@H]3c2ccccc2)cn1,-0.38,-1.8,0.0069,-0.0526,-0.517,-0.12,-0.0192,-0.158,-0.309,0.31
CS(=O)(=O)CCOC(=O)C1=CC(CCCO)=CC(C2CC2)N(Cc2sc3ccccc3c2Cl)C=C1C(=O)OCCS(C)(=O)=O (stereo not given),0.632,-2.01,0.191,1.18,0.811,0.0324,0.214,0.614,-0.643,0.904
CC[C@@H](O[Si](C#C[Si](C(C)C)(C(C)C)C(C)C)(C(C)C)C(C)C)c1cn([C@H](CO)Cc2ccccc2)nn1,1.02,-0.126,0.498,0.229,-0.24,-0.148,-0.0769,0.184,0.739,0.167
O=C1C2C=CC(C(O)C3CC=CCC3)N(Nc3ccc([N+](=O)[O-])cc3)C2C(=O)N1c1ccccc1 (stereo not given),0.34,0.276,0.485,1.76,-0.0685,0.22,0.262,1.39,1.75,1.87
CC(C)C[C@@H]1NC(=O)[C@@H]2C[C@H](C(=O)NCCCCCCNC(=O)CS)[C@H](c3ccc(O)cc3)N2C1=O,1.48,0.388,0.734,1.06,0.152,-0.0495,-0.0211,0.693,0.469,1.76
CCOC(=O)C1=CC[C@@H](c2ccccc2)N(S(=O)(=O)c2ccc(C)cc2)[C@@H]1C#N,1.32,-1.72,0.0775,1.2,0.325,0.0438,0.14,0.404,0.349,0.786
